TDP1 cell CPT: qHTS for Inhibitors of human tyrosyl-DNA phosphodiesterase 1 (TDP1): qHTS in cells in presence of CPT; chicken DT40 Tdp1-/-;hTDP1 cells + 20 nM CPT, ATP luminescence, 48 h; Potency, µM (top dose mostly 46.2 µM), hits mostly inhibitors; 420,000 tested, 12% active; AID 686979, 2013; further: nearly all actives have a fitted effect of over 55% in size
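Chicken DT40 Tdp1-/- cells stably complemented with human TDP1 were seeded at 400 cells/well in medium containing 20 nM camptothecin, exposed to pin-transferred compounds, and grown at 37 °C for at least 48 hr. Viability was read as ATP luminescence.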
Six1-Eya2 inh: qHTS Assay for Inhibitors of the Six1/Eya2 Interaction; Homeobox protein SIX1 (Homo sapiens) + Protein phosphatase EYA2 (Homo sapiens), …; AlphaScreen GST-Six1/His-Eya2 binding, biochemical; active compounds read low; activity change, % (test concentration not listed); 360,000 tested, 0.56% active; in the data active means activity change below about -65%; inconclusive means mostly about -30% to -63%
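Six1/Eya2 binding was read as AlphaScreen signal after compounds were pinned into GST-Six1 plus His-tagged Eya2 (5X stock 250/500 nM) in pH 8.0 Tris/NaCl/TCEP buffer, beads added, then incubated 1 h, 37 C, dark.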
IL1B secr inh: qHTS for Inhibitors of Inflammasome Signaling: IL-1-beta AlphaLISA Primary Screen | THP-1 LPS/ATP IL-1B secretion, AlphaLISA, 16 h; active compounds read low | activity change, % at 57.5 µM | 360,000 tested, 4.7% active; in the data active means activity change below about -50%; inconclusive means mostly about -30% to -49%
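THP-1 cells pretreated 1 hr with compounds (up to 57.5 uM final), then stimulated with LPS (250 ng/mL final) plus ATP (1.25 mM final); secreted IL-1B measured by AlphaLISA after 16 hr, decreased signal indicating inhibition.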
CtBP-E1A blk: qHTS Assay for Inhibitors of the CtBP/E1A Interaction | AlphaScreen GST-E1A/His-CtBP binding, 1536-well; active compounds read low | 340,000 tested, 0.49% active | activity change, % (concentration not given with the values) | AID 651724, 2012; in the data active means activity change below about -65%; inconclusive means mostly about -30% to -63%
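In 5 uL wells, 23 nL compound meets equimolar GST-E1A and His-CtBP (5X stock 125 nM each) for 2 h, 37 °C. Beads (5X, 50 ug/mL) then 1 h, 37 °C, dark.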
TDP1 inh: qHTS Assay for Inhibitors of Tyrosyl-DNA Phosphodiesterase (TDP1); recombinant TDP1, AlphaScreen DNA substrate cleavage; Tyrosyl-DNA phosphodiesterase 1 (Homo sapiens), Q9NUW8; 350,000 tested, 0.28% active; Potency, µM (series often up to 130 µM), hits mostly inhibitors; further: nearly all actives have a fitted effect of over 40% in size
Target sequence (Q9NUW8 whole entry, looked up): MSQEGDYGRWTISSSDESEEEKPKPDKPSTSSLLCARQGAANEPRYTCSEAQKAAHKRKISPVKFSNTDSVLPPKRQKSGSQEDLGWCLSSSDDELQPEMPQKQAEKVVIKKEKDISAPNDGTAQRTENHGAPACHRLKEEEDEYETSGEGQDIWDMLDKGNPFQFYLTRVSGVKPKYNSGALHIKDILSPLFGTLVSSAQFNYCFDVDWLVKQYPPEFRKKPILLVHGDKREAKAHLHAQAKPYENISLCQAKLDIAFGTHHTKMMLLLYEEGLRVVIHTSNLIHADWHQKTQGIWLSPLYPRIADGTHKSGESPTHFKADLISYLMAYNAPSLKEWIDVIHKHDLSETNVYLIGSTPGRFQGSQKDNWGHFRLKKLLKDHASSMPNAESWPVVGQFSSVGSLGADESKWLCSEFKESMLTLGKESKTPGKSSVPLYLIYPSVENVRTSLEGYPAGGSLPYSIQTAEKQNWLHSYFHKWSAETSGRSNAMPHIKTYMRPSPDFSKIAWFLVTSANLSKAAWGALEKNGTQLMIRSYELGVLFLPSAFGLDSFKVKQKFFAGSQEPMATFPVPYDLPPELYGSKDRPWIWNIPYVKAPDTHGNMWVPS
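Steps: enzyme plus compound, 15 min RT; add biotin/phosphotyrosine-FITC oligonucleotide (15 nM final), react 5 min; add donor/acceptor beads (10 ug/ml final), 10 min; read AlphaScreen. Tdp1 at 1 nM final.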
TDP1 cell noCPT: qHTS for Inhibitors of human tyrosyl-DNA phosphodiesterase 1 (TDP1): qHTS in cells in absence of CPT; 420,000 tested, 15% active; Potency, µM (titrated, usually from 46.2 µM), usual class: inhibitors; DT40 Tdp1-/- hTDP1 cells, no CPT, ATP luminescence, 48 h; further: nearly all actives have a fitted effect of over 55% in size
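DT40 Tdp1-/-;hTDP1 cells, no CPT (DMSO vehicle only), 400 cells/well; compounds pin-transferred; ≥48 hr, 37 °C; CellTiter-Glo 30 min RT dark, luminescence read.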
A number is an active result; – = inactive; ? = inconclusive; · = no result shown; [ ] = dose if it differs, or a comment. A selection: hits, their analogues and other compounds. The true share with any hit is near 18%. Unless noted, the call rests on the fitted dose curve; in most records, active means well fitted curve in the direction sought with a large enough effect; inconclusive means small, poorly fitted or top-dose-only effect, or another doubt; inactive means no such curve, though single readings can be large; an effect the other way counts as inactive or inconclusive.

SMILES	TDP1 cell CPT	Six1-Eya2 inh	IL1B secr inh	CtBP-E1A blk	TDP1 inh	TDP1 cell noCPT
COc1ccccc1/C=C/C1(C(=O)NC2CCCC2)CC(=O)N1c1ccc(C)cc1 (stereo unspecified)	?	–	–	–	–	23µM
COc1cccc(C(C)NC(=O)Nc2cc(Cl)ccc2OC)c1 (stereo unspecified)	–	–	–	–	–	?
Cc1cccc(NC(=O)CNc2cc(C)ccc2C)c1	–	–	–	–	–	?
Cc1ccc(CCNC(=O)CCn2nc(-c3ccc(Cl)cc3)ccc2=O)cc1	?	·	·	·	–	23µM
CCNC1CCC(Nc2ccnc3cc(Cl)ccc23)CC1 (stereo unspecified)	18.4µM	–	-97.6	–	·	9.2µM
O=C(Nc1cccc(Cl)c1)O/N=C\c1ccncc1	–	–	–	–	–	–
O=C(c1cccs1)N1CCCC(c2nc3c(nnn3Cc3ccccc3)c(=O)[nH]2)C1 (stereo unspecified)	?	–	–	–	–	–
CCC(=O)NC(Nc1sc2c(c1C(=O)OC)CCC2)C(Cl)(Cl)Cl (stereo unspecified)	15µM	–	–	–	–	15µM
COc1ccc(C(=O)N(Cc2ccco2)Cc2ccco2)cc1	?	·	·	·	–	?
O=C(CSc1nnc(-c2cccc(S(=O)(=O)N3CCCCC3)c2)o1)c1ccc[nH]1	?	–	–	–	–	–
CC1CCOC(c2coc3ccccc3c2=O)O1 (stereo unspecified)	–	–	–	–	–	–
CN(c1ccc(OCC(=O)NC2CCC(O)CC2)cc1)S(=O)(=O)c1ccc(Cl)cc1 (stereo unspecified)	?	–	–	–	–	13µM
Cc1ccc(-c2nc3sc(CCNC(=O)c4ccco4)c(C)n3n2)cc1	?	·	·	·	–	18µM
Nc1nc(Cl)cc(N2CCC(c3cc(-c4ccc(Cl)cc4)n[nH]3)CC2)n1	3.5µM	–	–	–	–	2.8µM
CC(=O)Nc1ccc(NC(=O)c2cc(S(=O)(=O)N3CCCCC3)ccc2C)cc1	–	–	–	–	–	–
Cc1cccc(N2CCN(C(=O)C3CCCN(S(=O)(=O)c4cccc5nsnc45)C3)CC2)c1C (stereo unspecified)	–	·	·	·	–	18µM
O=C(N/N=C/c1ccncc1)NC12CC3CC(CC(C3)C1)C2	–	–	–	–	·	?
C=CCNc1nc(Nc2ccc([N+](=O)[O-])cc2)nc(N2CCCC2)n1	15µM	–	-63	–	–	?
CCOc1ccc(-c2nc(S(=O)(=O)c3ccccc3)c(N3CCC(C(N)=O)CC3)o2)cc1	–	–	–	–	–	–
COc1ccc(-c2nn(-c3ccccc3)cc2/C=N/NC(=O)c2ccc(Br)o2)cc1	21µM	–	–	–	–	21µM
CN1CCN(c2nc(-c3ccccc3)ncc2S(=O)(=O)c2ccccc2)CC1	–	–	-52	–	–	?
CCOC(=O)C1CCCN(CC(=O)c2ccc(F)cc2)C1 (stereo unspecified)	–	–	–	–	·	–
O=C(CSc1ccc(-c2ccco2)nn1)Nc1ccccc1F	?	–	–	–	–	–
CN(C)/C=C1\NC(=S)N(c2ccccc2)C1=O	–	–	–	–	·	–
O=C1OC(c2cccc([N+](=O)[O-])c2)C2(CCCC2)C(=O)C12CCCCC2 (stereo unspecified)	23µM	–	–	–	–	?
SMILES	TDP1 cell CPT	Six1-Eya2 inh	IL1B secr inh	CtBP-E1A blk	TDP1 inh	TDP1 cell noCPT
O=C(CC(SCCO)c1ccc2c(c1)OCO2)c1ccco1 (stereo unspecified)	20.6µM	–	-56.4	–	–	18.4µM
Cc1nn(C)cc1CN1CCCC(C(=O)c2ccc(-c3ccccc3)c(F)c2)C1 (stereo unspecified)	18.4µM	–	-57.1	–	·	18.4µM
C=CCNc1nc(Nc2ccc(-c3nc4ccccc4o3)cc2)nc(N2CCOCC2)n1	29µM	–	–	–	–	26µM
CS(=O)(=O)N(Cc1ccccc1)c1ccc(C(=O)Nc2cccc(Cl)c2)cc1	?	·	·	·	–[12.3 µM]	15µM
CCOC(=O)C1CCN(C(=O)C2CCN(C3=NS(=O)(=O)C(c4ccc(C)c(C)c4)=C3C)CC2)CC1	16µM	·	·	·	–	?
Cc1ccc(C)c(CN2C(=O)C(O)(c3c[nH]c4ccccc34)c3ccccc32)c1 (stereo unspecified)	29µM	·	·	·	–	23µM
COC(=O)c1ccccc1NC(=O)CN1CCN(c2ccccn2)CC1	–	–	–	–	–	–
CCCOc1ccc(C(=O)NNC(=S)NC(=O)c2cc(-c3ccccc3)nc3ccccc23)cc1	?	–	–	–	–	?
Nc1nc2c(ncn2C2OC(CO)CC2O)c(=O)[nH]1 (stereo unspecified)	0.92µM	·	·	·	–	1.46µM
O=C(c1ccccc1)c1ccc(OCC(O)CNCc2cccc(Cl)c2)cc1 (stereo unspecified)	?	–	-82	–	·	?
COc1ccc(Cc2nc3ccccc3[nH]c2=O)cc1	–	–	–	–	–[0.0935 µM]	–
CCc1cccc(CC)c1NC(=S)NCCc1ccc(O)c(O)c1	23µM	–	?	–	–	?
Cc1cc(=O)[nH]c(/N=C(\N)Nc2ccc3c(c2)OCCO3)n1	–	–	–	–	–	–
COc1nc(Nc2ccc([N+](=O)[O-])cc2)nc(NC2CCCCC2)n1	?	–	-78.4	–	–	?
CC1(C(=O)NS(=O)(=O)c2cccc(Cl)c2)CCN1C(=O)Cc1cccs1 (stereo unspecified)	–	–	–	–	·	–
Cc1ccn2c(=O)c(C(=O)NCCc3ccccc3)c(O)nc2c1	?	·	·	·	–	23.1µM
OC(c1ccc(-c2ccccc2)cc1)c1ncc(-c2cccc(F)c2)[nH]1 (stereo unspecified)	–	–	–	–	·	?
Cc1ccc2c(c1)N(CC(=O)N1CCN(c3nc4ccccc4s3)CC1)C(=O)C(C)O2 (stereo unspecified)	?	–	–	–	–	?
COc1ccc(Cl)cc1NC(=O)CN(C)C(=O)c1cn(-c2ccccc2)nc1-c1cccnc1	18µM	–	-91	–	–[0.505 µM]	?
Cc1ccc2[nH]c3c(c2c1)CN(C(=O)CN1CCN(c2cccc(C)c2C)CC1)CC3	23µM	–	–	–	–	21µM
Brc1cc(Br)c2ncnc(N3CCCCC3)c2c1	20.6µM	–	–	–	–	13µM
COc1ccc(CNC(=O)Nc2nc(C(N)Cc3ccc(C(F)(F)F)cc3)cs2)cc1 (stereo unspecified)	?	–	?	–	·	21µM

High-throughput results deposited in PubChem by National Center for Advancing Translational Sciences (NCATS).
